Hit rate of the full screen: of about 39,000 compounds, about 1,500 (3.8%) were called active. Shown is part of a subset that was picked to be rich in actives.
tested on: HSkMC (human skeletal muscle cells); experiment: cytotoxicity call (relative viability < 0.9); conditions: 10 µM

| Structure (SMILES) | cytotoxicity call |
| --- | --- |
| CS(=O)(=O)[C@H]1CCNC1 | inactive |
| C[C@@H]1CCCCO[C@H](CN(C)C(=O)C2CCCCC2)[C@@H](C)CN([C@H](C)CO)C(=O)c2cc(NC(=O)Cc3ccccc3)ccc2O1 | inactive |
| Cc1cn(-c2cc(NC(=O)c3ccc(C)c(Nc4nccc(-c5cnccn5)n4)c3)cc(C(F)(F)F)c2)cn1 | active |
| Cc1noc(C)c1NC(=O)Nc1ccc2c(c1)C(=O)N([C@@H](C)CO)C[C@H](C)[C@@H](CN(C)C(=O)Nc1c(C)noc1C)OCCCC[C@H](C)O2 | inactive |
| C[C@H]1CN([C@@H](C)CO)C(=O)c2c(c3ccccc3n2C)-c2ccccc2CO[C@@H]1CN(C)Cc1ccc(-c2ccccc2)cc1 | inactive |
| CO[C@@H]1CN(C)C(=O)c2cc(NS(=O)(=O)CC(F)(F)F)ccc2OC[C@H](C)N(C(=O)NC(C)C)C[C@H]1C | inactive |
| C[C@H]1CN([C@@H](C)CO)C(=O)c2cc(NC(=O)Nc3ccc(C(F)(F)F)cc3)ccc2O[C@H]1CN(C)Cc1ccc(C(=O)Nc2ccccc2N)cc1 | active |
| C[C@@H]1CN([C@@H](C)CO)C(=O)c2cc(NC(=O)Nc3ccc(C(F)(F)F)cc3)ccc2O[C@@H]1CN(C)Cc1ccc2c(c1)OCO2 | active |
| COc1ccc(NC(=O)Nc2ccc3c(c2)C(=O)N([C@@H](C)CO)C[C@@H](C)[C@H](CN(C)C(=O)Nc2c(C)noc2C)OCCCC[C@H](C)O3)cc1 | inactive |
| COc1ccc(NC(=O)Nc2ccc3c(c2)C(=O)N([C@H](C)CO)C[C@H](C)[C@H](CN(C)Cc2ccc(C(F)(F)F)cc2)O3)cc1 | inactive |
| C[C@H](CO)N1C[C@H](C)[C@@H](CN(C)S(C)(=O)=O)Oc2ccc(NS(=O)(=O)c3cccs3)cc2CC1=O | inactive |
| C[C@H](CO)N1C[C@H](C)[C@H](CN(C)Cc2ccc(C(F)(F)F)cc2)Oc2c(NC(=O)c3ccc(-c4nccs4)cc3)cccc2C1=O | inactive |
| O=C(C[C@H]1CC[C@H](NS(=O)(=O)c2ccccc2)[C@H](CO)O1)NCc1ccncn1 | inactive |
| C[C@H](CO)N1C[C@H](C)[C@H](CN(C)CC2CCCCC2)Oc2ccc(NC(=O)Nc3cccc4ccccc34)cc2CC1=O | inactive |
| COC(=O)[C@H](Cc1ccccc1)NC(=O)[C@@H](N)CC(=O)O | inactive |
| COc1ccc([C@H]([C@H](Cc2ccccc2)OC(C)=O)N(CC#C[C@@H](O)c2ccccc2)[C@@H](Cc2ccccc2)C(OC)OC)cc1 | inactive |
| Cc1noc(C)c1S(=O)(=O)Nc1ccc2c(c1)CC(=O)N([C@H](C)CO)C[C@@H](C)[C@H](CN(C)Cc1ccc(-c3ccccc3)cc1)O2 | inactive |
| CN(C)c1ccc2c(=O)[nH][nH]c(=O)c2c1 | inactive |
| C[C@@H]1CN([C@H](C)CO)C(=O)c2cc(NC(=O)Nc3ccccc3)ccc2O[C@H]1CN(C)Cc1ccc(C(F)(F)F)cc1 | inactive |
| C[C@@H]1CCCCO[C@H](CN(C)Cc2ccc(Cl)c(Cl)c2)[C@@H](C)CN([C@@H](C)CO)C(=O)c2cc(NC(=O)c3ccccc3)ccc2O1 | inactive |
| CO[C@H](CN(C)S(=O)(=O)c1cccc(Cl)c1)[C@@H](C)CN([C@H](C)CO)S(=O)(=O)c1ccc(Cl)cc1 | inactive |
| C[C@H]1CN([C@@H](C)CO)C(=O)c2cc(NC(=O)Nc3ccc(F)cc3)ccc2O[C@H]1CN(C)Cc1ccc(C(F)(F)F)cc1 | inactive |
| CC[C@@H](C)[C@H]1O[C@@]2(CC[C@@H]1C)C[C@H]1C[C@@H](CC=C(C)[C@@H](O[C@H]3C[C@@H](OC)[C@@H](O[C@H]4C[C@@H](OC)[C@@H](O)[C@@H](C)O4)[C@@H](C)O3)[C@@H](C)C=CC=C3CO[C@H]4[C@@H](O)C(C)=C[C@@H](C(=O)O1)[C@]34O)O2.CO[C@H]1C[C@@H](O[C@@H]2[C@@H](OC)C[C@@H](O[C@@H]3C(C)=CC[C@@H]4C[C@@H](C[C@@]5(CC[C@@H](C)[C@H](C(C)C)O5)O4)OC(=O)[C@@H]4C=C(C)[C@H](O)[C@@H]5OCC(=CC=C[C@@H]3C)[C@@]45O)O[C@@H]2C)O[C@@H](C)[C@@H]1O | active |

| Structure (SMILES) | cytotoxicity call |
| --- | --- |
| C[C@@H]1CN([C@H](C)CO)C(=O)c2cccc(NC(=O)Nc3ccc(C(F)(F)F)cc3)c2O[C@@H]1CN(C)Cc1ccc(C(F)(F)F)cc1 | active |
| C[C@H](CO)N1C[C@H](C)[C@H](CN(C)C(=O)c2cnccn2)Oc2ncc(-c3cccc(C#N)c3)cc2C1=O | inactive |
| C[C@@H]1CN([C@@H](C)CO)C(=O)Cc2cc(NS(=O)(=O)c3ccc(Cl)cc3)ccc2O[C@H]1CN(C)Cc1ccc(Oc2ccccc2)cc1 | active |
| C[C@@H]1CN([C@@H](C)CO)C(=O)Cc2cc(NS(=O)(=O)c3cccs3)ccc2O[C@@H]1CN(C)Cc1ccc(Cl)c(Cl)c1 | inactive |
| COc1ccc2c3c([nH]c2c1)[C@H](CO)N(CC1CCCC1)C[C@]13CCN(CC1)C(=O)Nc1cccc(c1)F | inactive |
| C[C@@H]1CCCCO[C@H](CN(C)C(=O)Nc2ccccc2)[C@@H](C)CN([C@H](C)CO)C(=O)c2cc(NC(=O)c3ccncc3)ccc2O1 | inactive |
| C[C@H]1CN([C@@H](C)CO)C(=O)Cc2cc(NC(=O)Nc3ccc(C(F)(F)F)cc3)ccc2O[C@H]1CN(C)Cc1ccc(Cl)c(Cl)c1 | active |
| CSCC[C@H](NC(=O)[C@@H](N)Cc1c[nH]c2ccccc12)C(=O)N[C@@H](CC(=O)O)C(=O)N[C@@H](Cc1ccccc1)C(N)=O | inactive |
| C[C@@H]1CCCCO[C@H](CN(C)Cc2ccncc2)[C@@H](C)CN([C@H](C)CO)C(=O)c2cc(NC(=O)NC3CCCCC3)ccc2O1 | inactive |
| C[C@@H]1CCCCO[C@@H](CN(C)C(=O)c2ccccc2)[C@@H](C)CN([C@@H](C)CO)C(=O)c2cc(NC(=O)Nc3ccccc3)ccc2O1 | inactive |
| CC(=O)Nc1ncc(CN2CCOCC2)s1 | inactive |
| Cc1cccc(S(=O)(=O)N2C[C@H](O)COC[C@H]3O[C@H](CC(=O)NCc4ccncn4)CC[C@@H]32)c1 | inactive |
| CCNC(=O)C[C@H]1C=C[C@@H](NC(=O)C2CC2)[C@H](CO)O1 | inactive |
| C[C@@H]1CN([C@@H](C)CO)C(=O)c2cccc(NC(=O)C3CCCCC3)c2O[C@H]1CN(C)Cc1ccc(C(F)(F)F)cc1 | inactive |
| C=CCC[C@@H](Cc1ccc(F)cc1)C(=O)O[C@H](CNC(=O)[C@@H](CC=C)CC(=O)N(CCO)Cc1ccccc1)c1ccccc1 | active |
| C[C@@H]1CN([C@@H](C)CO)C(=O)c2cccc(NC(=O)Nc3ccc(C(F)(F)F)cc3)c2O[C@H]1CN(C)Cc1ccc(C(F)(F)F)cc1 | inactive |
| C[C@@H]1CN([C@@H](C)CO)C(=O)c2cc(NS(=O)(=O)c3ccc(Cl)cc3)ccc2O[C@H]1CN(C)Cc1ccc(C(F)(F)F)cc1 | inactive |
| C[C@H](CO)N1C[C@H](C)[C@H](CN(C)S(=O)(=O)c2ccc(F)cc2)Oc2ccc(NC(=O)Nc3ccc(C(F)(F)F)cc3)cc2C1=O | active |
| CC(C)NC(=O)N(C)C[C@@H]1OCCCC[C@H](C)Oc2ccc(NC(=O)Nc3ccc(C(F)(F)F)cc3)cc2C(=O)N([C@H](C)CO)C[C@@H]1C | active |
| COc1ccc(S(=O)(=O)Nc2ccc3c(c2)C(=O)N([C@@H](C)CO)C[C@H](C)[C@@H](CN(C)Cc2ccc(Cl)c(Cl)c2)OCCCC[C@@H](C)O3)cc1 | active |
| COc1ccc(NC(=O)Nc2ccc3c(c2)CC(=O)N([C@H](C)CO)C[C@@H](C)[C@@H](CN(C)Cc2ccc(C(F)(F)F)cc2)O3)cc1 | active |
| COc1ccc(CN(C)C[C@@H]2OCCCC[C@H](C)Oc3ccc(NC(=O)CCC(F)(F)F)cc3C(=O)N([C@@H](C)CO)C[C@H]2C)cc1 | inactive |
| C[C@H]1CCCCO[C@H](CN(C)Cc2ccccc2)[C@@H](C)CN([C@@H](C)CO)C(=O)c2cc(NC(=O)Nc3ccc(C(F)(F)F)cc3)ccc2O1 | active |

| Structure (SMILES) | cytotoxicity call |
| --- | --- |
| C[C@@H]1CCCCO[C@@H](CN(C)Cc2ccc(C(=O)Nc3ccccc3N)cc2)[C@@H](C)CN([C@H](C)CO)C(=O)c2cc(NC(=O)Nc3ccc4c(c3)OCO4)ccc2O1 | inactive |
| COc1ccc(CN(C)C[C@@H]2OCCCC[C@@H](C)Oc3ccc(NC(=O)c4ccncc4)cc3C(=O)N([C@@H](C)CO)C[C@@H]2C)cc1 | inactive |
| COC(=O)[C@]12CCC(C)(C)C[C@H]1[C@H]1C(=O)C=C3[C@@]4(C)C=C(C#N)C(=O)C(C)(C)[C@@H]4CC[C@@]3(C)[C@]1(C)CC2 | active |
| COC(=O)CN1C(=O)COc2ccc(C)cc21 | inactive |
| CCn1c(-c2nonc2N)nc2cncc(C(=O)N3CC[C@H](N)C3)c21 | active |
| O=S(=O)(c1c[nH]c2ncccc12)N1CC(S(=O)(=O)N2CCOCC2)C1 | inactive |
| C=CC[C@@H](CC(=O)N[C@@H](CO)Cc1ccccc1)C(=O)N[C@@H](C)COC(=O)[C@@H](CC=C)CC(=O)OC(C)(C)C | inactive |
| COCCOC(=O)N1C(=O)[C@@]2(c3cc(C#CC4=CCCCC4)ccc31)[C@H](c1ccccc1OCCO)N1[C@H](c3ccccc3)[C@H](c3ccccc3)OC(=O)[C@H]1[C@@H]2C(=O)N1CCc2cc(OC)c(OC)cc2C1 | inactive |
| CC(C)NC(=O)N(C)C[C@@H]1Oc2ccc(NC(=O)CCN3CCOCC3)cc2CC(=O)N([C@@H](C)CO)C[C@@H]1C | inactive |
| O=C(O)[C@H]1CCCNC1 | inactive |
| C[C@H](CO)N1C[C@H](C)[C@H](CN(C)Cc2ccc(C(=O)Nc3ccccc3N)cc2)Oc2ccc(NC(=O)Cc3cn(C)c4ccccc34)cc2CC1=O | active |
| Cc1noc(C)c1S(=O)(=O)N(C)C[C@H]1Oc2ccc(NC(=O)C3CC3)cc2CC(=O)N([C@H](C)CO)C[C@H]1C | inactive |
| C[C@@H]1CCCCO[C@H](CN(C)C(=O)c2ccncc2)[C@H](C)CN([C@H](C)CO)C(=O)c2cc(NC(=O)C3CCCCC3)ccc2O1 | inactive |
| C[C@H]1CN([C@@H](C)CO)C(=O)c2cc(NC(=O)Nc3ccc4c(c3)OCO4)ccc2O[C@H]1CN(C)Cc1ccc(C(F)(F)F)cc1 | inactive |
| Cc1ccc(S(=O)(=O)Nc2ccc3c(c2)C(=O)N([C@H](C)CO)C[C@@H](C)[C@@H](CN(C)Cc2ccc(C(F)(F)F)cc2)O3)cc1 | active |
| C[C@H](CO)N1C[C@H](C)[C@H](CN(C)CC2CC2)OCCCC[C@H](C)Oc2ccc(NC(=O)Nc3ccccc3)cc2C1=O | inactive |
| CN1C(=O)c2cc(NC(=O)C3CCOCC3)ccc2OC[C@@H]2O[C@H](CC(=O)NCc3ccccc3F)CC[C@@H]21 | inactive |
| C[C@@H]1CN([C@@H](C)CO)C(=O)Cc2cc(NC(=O)C3CC3)ccc2O[C@H]1CN(C)Cc1ccc2c(c1)OCO2 | inactive |
| O=C1OC(c2cc(I)c(O)c(I)c2)(c2cc(I)c(O)c(I)c2)c2ccccc21 | inactive |
| Nc1nc(Cl)nc2c1ncn2[C@H]1C[C@H](O)[C@@H](CO)O1 | active |
| C[C@@H]1CCCCO[C@@H](CN(C)C(=O)Nc2cccc3ccccc23)[C@H](C)CN([C@@H](C)CO)C(=O)c2cc(NS(=O)(=O)c3ccc(F)cc3)ccc2O1 | inactive |
